This is an account of results in PubChem BioAssay (NCI).

Among the test systems are NCI-H23 lung; NCI-H226 lung; NCI-H322M lung; HOP-62 NSCLC; NCI-H460 lung; HOP-92 NSCLC; NCI-H522 lung; A549/ATCC NSCLC; 786-0 renal; COLO 205 colon; DU-145 prostate; K-562 leukemia; MALME-3M melanoma; MDA-MB-231 breast; RXF 393 renal; SF-268 CNS; SF-295 CNS; SF-539 CNS; UACC-257 melanoma; M14 melanoma.
Holding throughout (assay): NCI-60 one-dose screen, 48 h (100 = growth as untreated, 0 = no growth, -100 = all killed)
What all share (details): 10 µM unless noted

The structures appear in SMILES notation. The panel holds about 83,000 compounds, 20% with a hit somewhere; the sample as a whole holds those more often.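 Single-concentration screen, 48 h exposure, 96-well plates. Endpoint: percent growth. Below 10 = active.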 Unmarked numbers belong to inactive results. Calls of active or inactive are those of the source.

Turning to `CCOc1ccc(C(C[N+](=O)[O-])Sc2ccccc2N)cc1` (stereo not drawn), the growth in the assay with NCI-H23 lung is 10.2%; in the assay with NCI-H226 lung it was 78.6%; in the assay with NCI-H322M lung, 88.2%; in the assay on HOP-62 NSCLC, 92.1%; with NCI-H460 lung, 58.9%; in the assay on HOP-92 NSCLC, 82.7%. Besides, the growth in the assay with NCI-H522 lung is 85.3%; with A549/ATCC NSCLC, 62.9%; in the assay on 786-0 renal, -63.2% (active); in the assay on COLO 205 colon it was 10.1%; with DU-145 prostate, -19.9% (active); in the assay on K-562 leukemia, 9.12% (active). Also, the growth was 68% in the assay on MALME-3M melanoma; 18.4% in the assay on MDA-MB-231 breast; -65.3% (active) in the assay with RXF 393 renal; 120% in the assay on SF-268 CNS; 40.4% with SF-295 CNS; -44.5% (active) in the assay on SF-539 CNS. Besides, the values for the growth in the assay with UACC-257 melanoma and in the assay on M14 melanoma were 59.2% and -41.2% (active), respectively.

Take `O=C(C[P+](c1ccccc1)(c1ccccc1)c1ccccc1)c1ccccc1`: the growth in the assay with NCI-H23 lung was 91.9%; in the assay on NCI-H226 lung, 99.4%; with NCI-H322M lung it was 92.2%; in the assay with HOP-62 NSCLC, 94.7%; with NCI-H460 lung, 97.7%; with HOP-92 NSCLC, 55.9%. Also, the growth with NCI-H522 lung is 61.4%; in the assay with A549/ATCC NSCLC, 90.1%; in the assay with 786-0 renal, 99.6%; in the assay with COLO 205 colon, 89.6%; in the assay on DU-145 prostate, 102%; with K-562 leukemia, 84%. Besides, the growth is 110% with MALME-3M melanoma; 84.5% in the assay with MDA-MB-231 breast; 107% in the assay with RXF 393 renal; 94.6% in the assay on SF-268 CNS; 87.4% with SF-295 CNS; 104% in the assay with SF-539 CNS. The growth was 101% in the assay on UACC-257 melanoma and 106% in the assay on M14 melanoma.

With `N#CCc1cccc2ccccc12`, the growth with NCI-H23 lung is 109%; with NCI-H226 lung it was 100%; with NCI-H322M lung it was 106%; in the assay with HOP-62 NSCLC, 109%; in the assay on NCI-H460 lung, 108%; in the assay on HOP-92 NSCLC, 87.2%. In addition, the growth in the assay on NCI-H522 lung is 91.6%; in the assay with A549/ATCC NSCLC, 103%; with 786-0 renal, 109%; in the assay with COLO 205 colon it was 115%; in the assay with DU-145 prostate it was 123%; in the assay on K-562 leukemia it was 103%. Also, the growth with MALME-3M melanoma is 110%; in the assay on MDA-MB-231 breast, 103%; in the assay on RXF 393 renal, 114%; in the assay on SF-268 CNS, 116%; in the assay with SF-295 CNS it was 123%; in the assay on SF-539 CNS, 101%. Further, the growth in the assay with UACC-257 melanoma was 105%; in the assay on M14 melanoma, 109%.

For `O=Nc1ccc2ccccc2c1O`, the growth in the assay on NCI-H23 lung was 56.6%; in the assay with NCI-H226 lung, 102%; in the assay with NCI-H322M lung, 103%; in the assay on HOP-62 NSCLC it was 95.2%; with NCI-H460 lung it was 97.5%; in the assay on HOP-92 NSCLC, 90.1%. Further, the growth is 74.7% in the assay with NCI-H522 lung; 87.1% with A549/ATCC NSCLC; 98% with 786-0 renal; 75.1% in the assay with COLO 205 colon; 94.3% in the assay with DU-145 prostate; 80.9% in the assay with K-562 leukemia. Further, the growth in the assay on MALME-3M melanoma was 63.4%; in the assay with MDA-MB-231 breast, 54.6%; with RXF 393 renal, 93.8%; in the assay on SF-268 CNS it was 91.6%; in the assay on SF-295 CNS, 83%; in the assay on SF-539 CNS it was 108%. Also, the growth with UACC-257 melanoma is 18.3%.

For the molecule `CCC(C)C(N)C(=O)NC(CC(N)=O)C(=O)NC(CC(C)C)C(=O)NC(CCCCN)C(=O)NC(C)C(=O)NC(CC(C)C)C(=O)NC(C)C(=O)NC(C)C(=O)NC(CC(C)C)C(=O)NC(C)C(=O)NC(CCCCN)C(=O)NC(CCCCN)C(=O)NC(C(=O)NC(CC(C)C)C(N)=O)C(C)CC` (stereo not drawn), the growth in the assay on NCI-H23 lung is 82.1%; in the assay on NCI-H226 lung it was 113%; with NCI-H322M lung it was 100%; in the assay with HOP-62 NSCLC, 74.9%; in the assay with NCI-H460 lung it was 79.3%; in the assay on HOP-92 NSCLC, 61%. Further, the growth is 85.2% in the assay on NCI-H522 lung; 90.3% in the assay with A549/ATCC NSCLC; 68.1% in the assay on 786-0 renal; 90% with COLO 205 colon; 57.9% in the assay on DU-145 prostate; 82.5% with K-562 leukemia. For the same molecule, the growth with MALME-3M melanoma is 52.1%; with MDA-MB-231 breast, 62.1%; in the assay on RXF 393 renal, 39.6%; in the assay on SF-268 CNS it was 66.8%; with SF-295 CNS, 106%; in the assay with SF-539 CNS it was 35.6%. The growth in the assay with UACC-257 melanoma is 104%.

Consider `CC(O)C(O)C(O)C(O)C(O)C(=O)NNc1ccccc1` (stereo not drawn), for which the growth is 96.1% in the assay with NCI-H23 lung; 94.3% in the assay with NCI-H226 lung; 76.1% in the assay on NCI-H322M lung; 72.4% in the assay with HOP-62 NSCLC; 100% with NCI-H460 lung; 95.2% with HOP-92 NSCLC. For the same molecule, the growth with NCI-H522 lung was 66.8%; with A549/ATCC NSCLC it was 90.9%; in the assay on 786-0 renal, 103%; in the assay with COLO 205 colon, 94.2%; with DU-145 prostate, 96.4%; in the assay with K-562 leukemia, 67.7%. Besides, the growth in the assay with MALME-3M melanoma is 105%; in the assay with MDA-MB-231 breast it was 81.1%; in the assay on RXF 393 renal, 119%; with SF-268 CNS, 87.4%; in the assay on SF-295 CNS, 86.4%; in the assay with SF-539 CNS, 92.7%. In addition, the growth in the assay with UACC-257 melanoma is 100%; in the assay with M14 melanoma, 85%.

Consider `NC(=S)N/N=C/c1ncccc1O`, for which the growth with NCI-H23 lung is -6.55% (active); with NCI-H226 lung it was 39%; in the assay with NCI-H322M lung, 40.2%; in the assay on HOP-62 NSCLC, 17.8%; with NCI-H460 lung, 8.78% (active); in the assay with HOP-92 NSCLC, 2.7% (active). The growth is 26% in the assay with NCI-H522 lung; 28% in the assay with A549/ATCC NSCLC; -17.1% (active) in the assay on 786-0 renal; 11.2% with COLO 205 colon; 12.7% in the assay with DU-145 prostate; 24% in the assay with K-562 leukemia. The growth in the assay with MALME-3M melanoma is 54%; with MDA-MB-231 breast, 34.8%; in the assay with RXF 393 renal, 9.63% (active); in the assay on SF-268 CNS, 14.9%; with SF-295 CNS it was 21.5%; with SF-539 CNS it was -7.14% (active). The growth was 18.9% in the assay on UACC-257 melanoma and -56.2% (active) in the assay with M14 melanoma.
